Among all 69,000 compounds or so, about 8,600 (12%) showed an effect of 50% or more. This is one part of a sample in which strong results are shown more often than they occur.

The assay has as its system Plasmodium berghei. The experiment in a line: Screen against P. berghei liver stage (PbLuc), transformed with Luciferase, at 10uM. Type of assay: functional, HepG2. Particulars: tested at 10 uM.
Turning to `O=C(c1cnn2cccnc12)N1CCCC(n2ccnc2)C1` (stereo not given), the INHIBITION is 2.3%.

Take `Cc1cc(C(=O)N2CCCC(n3cncn3)C2)c(C)n1CC1CC1` (stereo not given): the INHIBITION amounted to -41.6%.

For `Cn1cc(CN2CCc3c(nnn3C)C2COCc2ccccc2)cn1` (stereo not given), the INHIBITION is recorded as -90.3%.

For `CC(C)Nc1nc2c(cc1C(=O)NCC1CC1)CCN(C)CC2`, the INHIBITION is 34.1%.

On to `Cc1cccnc1NC(=O)c1ccc(F)c(S(=O)(=O)NC2CC2)c1`, for which the INHIBITION worked out at 20.9%.

On to `COc1ccccc1N1CCN(C(=O)c2ccnc(N(C)C)c2)CC1`, for which the INHIBITION stood at 77.15%.

Consider `CNC(=O)[C@@H]1[C@@H](c2ccccc2)CN2CCN(Cc3ccco3)C[C@H]12`, for which the INHIBITION was 57%.

With `CN1C(=O)[C@@H]2CC[C@H]1CN(c1ncnc3ccsc13)C2`, the INHIBITION is on record as -15.1%.

For the compound `CCc1nc(CN2CCCC(NCc3nc(C)c(C)o3)C2)no1` (stereo not given), the INHIBITION turned out to be -2.19%.

Take `O=C(c1ccccc1)N1CC[C@H]2C[C@@H](c3nnc(C4CC4)o3)O[C@@H]2C1`: the INHIBITION was 38.5%.

On to `Cc1nn(C)c(C)c1C1CCCN1C(=O)c1nccnc1N` (stereo not given), for which the INHIBITION came to 12.7%.

In the case of `Cc1ccc(OCCCNC(=O)CN(C)c2ccc(C#N)cn2)cc1`, the INHIBITION is given as 49.3%.

Take `N#Cc1cccc(OCc2ccoc2C(=O)N2CCCCC2)c1`: the INHIBITION is listed as -105%.

In the case of `COCCN1CCOCC12CCN(c1ccc(C#N)cc1)CC2`, the INHIBITION was 49.7%.

With `CNC(=O)C1Cn2ccnc2C2(CCN(Cc3cccc(C)n3)CC2)O1` (stereo not given), the INHIBITION is reported as 29.6%.

For `c1cc(CN2CCCn3nnc(COCC4CC4)c3C2)ccn1`, the INHIBITION worked out at 42.1%.

Take `Cc1nc2c(N3CCC(O)(Cn4ccnc4)CC3)ncnc2o1`: the INHIBITION was 29.7%.

For `COCCn1cc(C(=O)NC2CCS(=O)(=O)C2)c2ccccc2c1=O` (stereo not given), the INHIBITION is listed as 42.8%.

With `COc1ccc2nc(NC(=O)c3c(C(=O)O)cnn3C)sc2c1`, the INHIBITION turned out to be 28.7%.

As to `CC(C)N1CCC(c2n[nH]cc2S(C)(=O)=O)CC1`, the INHIBITION amounted to -8.58%.

In the case of `O=c1c(S(=O)(=O)N2CCCC2)cccn1Cc1ccc(F)cc1Cl`, the INHIBITION is 24.2%.

Consider `FC(F)Oc1ccc(CN2CCOC3(CCOCC3)C2)cc1Cl`, for which the INHIBITION amounted to 38%.

With `O=C(c1cc(Cl)c2c(c1)OCO2)N1CCCC(n2cncn2)C1` (stereo not given), the INHIBITION is 29.7%.

For the compound `c1cnc(NCC2Cn3nnc(-c4ccoc4)c3CO2)nc1` (stereo not given), the INHIBITION was determined as 25.2%.

For `CCCC(=O)N(CCN1CCOCC1)c1nc2c(OC)ccc(C)c2s1`, the INHIBITION is given as -0.473%.

With `CCOCC(=O)N1C[C@@H]2COC[C@]2(c2nc(C)no2)C1`, the INHIBITION amounted to 63.8%.

Regarding `Cc1c(C(=O)N2CCN(C)CC2)n(C)c2ccc(Cl)cc12`, the INHIBITION was 20.9%.

Turning to `O=C(CN1CCOC(Cn2cccn2)C1)Nc1cccnc1` (stereo not given), the INHIBITION amounted to 10.7%.

In the case of `O=C(CCc1ccccc1)N1C[C@@H]2CN(Cc3ccoc3)CCO[C@@H]2C1`, the INHIBITION amounted to 29.9%.

With `CCc1nc(CN2CCCN(c3ncnc4ccsc34)CC2)no1`, the INHIBITION stood at 91.1%.

Consider `CCc1[nH]c2c(CNc3nc(C)cc(NC)n3)cc(C)cc2c1C`, for which the INHIBITION is 85.1%.

Consider `O=C(c1cccnc1SCc1ccccc1)N1CC[C@@H](O)C1`, for which the INHIBITION is listed as -34%.

`O=C(NC1CCCC1)C1(Cc2cc(C3CCOC3)no2)CCNCC1` (stereo not given): the INHIBITION is reported as 26.7%.

On to `Cc1nc(-c2nnc[nH]2)sc1C(=O)N1CCCC(C(F)(F)F)C1` (stereo not given), for which the INHIBITION amounted to 7.25%.

On to `COCC(=O)N1CCCC1c1nc(C)c2c(n1)N(CC(C)C)C(=O)CC2` (stereo not given), for which the INHIBITION amounted to -16.9%.

Consider `CCOc1ccc2nc(CN3CCC(CN)C3)ccc2c1` (stereo not given), for which the INHIBITION turned out to be 57.5%.

On to `CCc1cnc2c(c1Nc1ccncc1)c(=O)n(C)c(=O)n2C`, for which the INHIBITION is 27.6%.

Turning to `Cc1ccc(OCCN2CCC(c3nc(C)n4c(C)csc34)CC2)cc1`, the INHIBITION came to 29.1%.

For the compound `CC1CN(C(=O)CN(Cc2ccco2)Cc2cccs2)CCO1` (stereo not given), the INHIBITION turned out to be -19.9%.

Consider `CNC(C(=O)OC)c1cc(F)ccc1F` (stereo not given), for which the INHIBITION came to -0.219%.

For `CCN(CC)C(=O)Cn1cc(-c2nc(C(C)C)no2)nn1`, the INHIBITION is -18.1%.

`CCn1cc(CN2C[C@@H]3CC[C@H]2CN(C(=O)c2cnccn2)C3)cn1`: the INHIBITION is listed as 21.5%.

As to `Cc1ccc(C(=O)N2CCCC2c2nnc3n2CCCCC3)o1` (stereo not given), the INHIBITION is listed as 8.47%.

For the compound `Cc1cccnc1CN1CCCCC1c1ccn2ccnc2n1` (stereo not given), the INHIBITION is 45.6%.

Regarding `Cc1cc(C(F)(F)F)nc(CCNc2nc(C)nc3sccc23)n1`, the INHIBITION came out at 43.2%.

Regarding `Cc1ncsc1C(=O)NCc1ccnc(OCC(F)(F)F)c1`, the INHIBITION is listed as 73.05%.

Consider `CC(=O)N1C[C@H]2CC[C@@H](C1)N(Cc1ccc(Cn3cccn3)cc1)C2`, for which the INHIBITION came out at 4.59%.

Regarding `COc1nc2ccn(CCc3cc(O)nc(C)n3)c(=O)c2cc1C#N`, the INHIBITION turned out to be 58.3%.

As to `CCC(NCCn1cccn1)C(=O)Nc1cc(C)on1` (stereo not given), the INHIBITION turned out to be 36.5%.

As to `Cc1cc2n(n1)CC(CNCc1cc(C)on1)CN2` (stereo not given), the INHIBITION is on record as 26.8%.

In the case of `CCCNC(=O)CN1CCOC(CC)C1` (stereo not given), the INHIBITION was 61.3%.

As for `Cc1ccc(CN2CCC3(CC2)C(=O)Nc2ccccc23)s1`, the INHIBITION is on record as 23.5%.

For `Cn1ncc2c(N3CCN(C(=O)c4ccsc4)CC3)ncnc21`, the INHIBITION turned out to be 21.6%.

`Cc1ccc(CNC(C)c2nnc3n2CCCC3)o1` (stereo not given): the INHIBITION is on record as -4.48%.

Consider `CCn1cc(S(=O)(=O)N2CCCCCC2c2cc(C)no2)cn1` (stereo not given), for which the INHIBITION is on record as -7.66%.

For the origin of these results see ChEMBL document CHEMBL4513216, “Probing the Open Global Health Chemical Diversity Library for Multistage-Active Starting Points for Next-Generation Antimalarials” (ACS Infect Dis, 2020).
